A number with no mark means an inactive call.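 Rule for the calls: active = inhibition at or above 50% at 10 µM; inactive = inhibition below 50%.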

We go through 38 compounds from PubChem BioAssay.

This test in a line: inhibitors of Sendai virus-induced IRF3 signaling, primary screen, TLR/RLR signaling modifier project, cell-based, Sendai virus stimulus, luciferase, 10K MLSCN set (AID 602276).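 Note: firefly luciferase from ISG56 promoter only with Renilla not read in this screen; 0% = Sendai virus plus DMSO and 100% = medium plus DMSO without virus.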 To be noted: HEK293 RL24 IRF3 luciferase reporter, at 10 µM, stronger effect = higher value. (In general: Reporter assays use an easily measured gene product as a stand-in for the process of interest.)
As a reminder, the inhibition is the drop in the measured response relative to a control, in per cent. On to `c1ccc(C2CC3CC(c4ccco4)N2O3)cc1` (stereo not drawn), for which the inhibition is 9.13%.

On to `C(#CCN1CCOCC1)COCC#Cc1ccccc1`, for which the inhibition was 8.54%.

Turning to `CN1CCN(c2c[nH]c(=O)[nH]c2=O)CC1`, the inhibition was 2.56%.

For `CC(C)CC12CN3CCN(CC(C3)/C1=N/O)C2`, the inhibition was 19.2%.

For the compound `CCCCOc1ccc(CN2CCN(CCO)CC2)cc1`, the inhibition was 5.26%.

For `CC(C)C(=O)c1cn(Cc2ccccc2C#N)c2ccccc12`, the inhibition is 17.4%.

On to `Cc1ccc2nc(N3CCN(C)CC3)[nH]c2c1`, for which the inhibition is -66.5%.

For the compound `COc1ccc(CC2C(=O)NC(=O)NC2=O)c(OC)c1`, the inhibition is -6.04%.

For `N#Cc1ccccc1Cn1cc(C(=O)C2CC2)c2ccccc21`, the inhibition is 2.45%.

Turning to `CC(C)(C)C(O)C(Oc1ccc(Cl)cc1)n1cncn1` (stereo not drawn), the inhibition was 15.5%.

Turning to `O=C(CCCOc1ccc(Cl)cc1Cl)N1CCC2(CC1)OCCO2`, the inhibition was -4.5%.

In the case of `COc1ccc(CCn2c(O)c(C=NCCCN(C)C)c(=O)[nH]c2=O)cc1OC`, the inhibition was 11.5%.

In the case of `COC(=O)CC1(Cc2ccccc2)C(=O)NC(=O)NC1=O`, the inhibition was 17.2%.

For `Cc1ccc(CC2C(=O)N(C)C(=O)N(C)C2=O)s1`, the inhibition is 1.08%.

In the case of `Cc1oc2ccc(OC(=O)N(C)C)cc2c1C(=O)OC(C)C`, the inhibition is 9.46%.

In the case of `CCn1nc(-c2ccccc2)nc2c(=O)n(C)c(=O)nc1-2`, the inhibition was -39.4%.

On to `O=c1[nH]c(=O)n(-c2ccc(F)cc2)c(O)c1C=Nc1ccccc1N1CCCC1`, for which the inhibition was 3.89%.

Regarding `O=C(c1sc2ccccc2c1Cl)N1CCC2(CC1)OCCO2`, the inhibition was -10.2%.

Consider `CCn1c(C)c(C(=O)O)c2cc(OC)ccc21`, for which the inhibition is 14.5%.

For the compound `Cc1cc(C)c(C(=O)CN2CCOCC2)c(C)c1`, the inhibition was 13.2%.

`COC(=NC1CCCC1)C(O)c1c[nH]c2ccccc12` (stereo not drawn): the inhibition is 5.75%.

Take `CN1C(=O)C(Cc2cccc3ccccc23)C(=O)N(C)C1=O`: the inhibition is 2.57%.

As to `CCCCn1c(C)c(C(=O)OCC)c2c(CN3CCOCC3)c(O)ccc21`, the inhibition was 11.9%.

On to `CN1C(=O)N(C)C(=O)C2(Cc3ccccc3N3CCOCC32)C1=O` (stereo not drawn), for which the inhibition is 16.2%.

On to `CCOc1cccc(N2C(=O)CC(=O)NC2=O)c1`, for which the inhibition is 2.1%.

As to `Nc1ccnn1C1CCNCC1`, the inhibition is 5.24%.

On to `COc1ccc(CN2CCN(c3ccccc3F)CC2)c(OC)c1`, for which the inhibition was 4.18%.

On to `CCCNS(=O)(=O)c1ccc(OCC(=O)N2CCN(Cc3ccccc3)CC2)cc1`, for which the inhibition is -3.33%.

For `CC1(C)Cc2c(sc3c2C(=O)NC(c2cccnc2)N3)CO1` (stereo not drawn), the inhibition is 3.52%.

As to `CC(=NCCCN1CCOCC1)c1c(O)n(-c2ccccc2C)c(=O)[nH]c1=O`, the inhibition is 7.9%.

Turning to `COc1ccc(CC[n+]2cc(/N=C(\C)[O-])on2)cc1OC`, the inhibition was 7.77%.

`C=CCn1c(O)c(C(C)=Nc2ccc(N(CC)CC)cc2)c(=O)[nH]c1=O`: the inhibition is 21.7%.

For the compound `Cc1ccc(Cn2c(C)c3cnn(CC(=O)N4CCC5(CC4)OCCO5)c(=O)c3c2C)cc1`, the inhibition was 9.46%.

For the compound `COC(=O)c1cncn1C(C)c1ccccc1` (stereo not drawn), the inhibition is -53.9%.

In the case of `CCN(CC)CCN=Cc1c(O)n(CCC2=CCCCC2)c(=O)[nH]c1=O`, the inhibition is -53.3%.

Consider `CC1=C(C(=O)N2CCC3(CC2)OCCO3)C2(CCC(C)CC2)OC1=O` (stereo not drawn), for which the inhibition is 7.64%.

For the compound `CCN1CCN(Cc2cc(Br)cc(OC)c2O)CC1`, the inhibition was -7.48%.

In the case of `O=C(NC1(C(F)(F)F)Oc2ccc(Cl)cc2O1)N1CCC2(CC1)OCCO2` (stereo not drawn), the inhibition is 8.96%.
